# Reference: PubChem BioAssay (NCATS)
# “And” between values parts separate entries of the source, which are not always exact repeats. Identical values can stand only once. Records with an inconclusive call do not appear. Entries that show only a call come without a potency. The source made the active and inactive calls. The call rests on the fitted dose curve; in most records, active means well fitted inhibition curve with a large enough effect; inconclusive means small, poorly fitted or top-dose-only effect; inactive means flat fitted curve, though single readings scatter.
# Test system: HaCat
# Assay: Cytotoxic Profiling of Annotated Libraries Using Quantitative High-Throughput Screening (AID 1296008); further: nearly all actives have a fitted effect of over 60% in size
# Conditions: Five cell lines viability, CellTiter-Glo ATP luminescence, 48-72 h; max response: active compounds read low
# Procedure, shortened: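 Cells exposed to compounds for 48 or 72 hr at 37 degrees Celsius. Viability read as ATP-coupled luminescence with CellTiter-Glo after 10 min at room temperature.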
# Potency means the concentration at half of the fitted maximal effect.
SMILES,max response,outcome,Potency
COc1cc(CCN)cc(OC)c1OC,-15.9% (inactive),–,–
CC(C)(N)Cc1ccccc1Cl,–,inactive,–
C#C[C@]1(O)CC[C@H]2[C@@H]3CCC4=CC(=O)CC[C@]4(C)[C@H]3CC[C@@]21C,2.04% (inactive),–,–
C#CC(O)(C=CCl)CC (stereo not given),–,inactive,–
ClCCN1CCCC1,–,inactive,–
C=CCN1C[C@H](C)N([C@H](c2ccc(C(=O)N(CC)CC)cc2)c2cccc(OC)c2)C[C@H]1C,–,inactive,–
COc1ccc2c3c1O[C@H]1[C@H](O)CC[C@H]4[C@@H](C2)N(C)CC[C@@]341,–,inactive,–
CC(=O)OCC1=C(C(=O)O)N2C(=O)[C@@H](N)[C@H]2SC1,-3.66% (inactive) and 4.2% (inactive),–,–
O=C(O)c1ccc(=O)[nH]c1,–,inactive,–
COc1cccc2c1C(=O)c1c(O)c3c(c(O)c1C2=O)C[C@@](O)(C(=O)CO)CC3OC1CC(N2CCOC(OC)C2)C(O)C(C)O1 (stereo not given in full),–,–,21.1 nM (active)
CN1C(=O)CCS(=O)(=O)C1c1ccc(Cl)cc1 (stereo not given),–,inactive,–
COP(=S)(OC)Oc1cc(Cl)c(Cl)cc1Cl,4.52% (inactive),–,–
NC1=NC(=O)C(c2ccccc2)O1 (stereo not given),–,inactive,–
C[C@]12CC[C@@H]3c4ccc(OC(=O)N(CCCl)CCCl)cc4CC[C@H]3[C@@H]1CC[C@@H]2OP(=O)(O)O,4.84% (inactive),inactive,–
COC(=O)[C@@H](N)CCCN/C(N)=N/[N+](=O)[O-],-19.5% (inactive),–,–
O=C(O)/C=C\C(=O)O,1.05% (inactive),–,–
CC[N+]1(CC)CCC(OC(=O)C(O)(c2ccccc2)c2ccccc2)C1 (stereo not given),–,inactive,–
CCC(CC)(CNC(=O)CCCO)c1cccc(OC)c1,-1.8% (inactive),–,–
CN1CC[C@]23c4c5ccc(O)c4O[C@H]2[C@@H](O)CC[C@H]3[C@H]1C5,–,inactive,–
CCc1cc2c(s1)-n1c(C)nnc1CN=C2c1ccccc1Cl,-1.07% (inactive),–,–
CCOC(=O)CC(SP(=S)(OC)OC)C(=O)OCC (stereo not given),-7.37% (inactive) and 2.49% (inactive),–,–
CC(=O)C1CCOC1=O (stereo not given),–,inactive,–
CCN[C@@H](C)Cc1cccc(C(F)(F)F)c1,–,inactive,–
CCCCCN(C)CCC(O)(P(=O)(O)O)P(=O)(O)O,-1.92% (inactive),–,–
CC(NC(C)(C)C)C(=O)c1cccc(Cl)c1 (stereo not given),-7.82% (inactive),inactive,–
C[C@H](N)C(=O)c1ccccc1,-26.7% (inactive),–,–
CC(C)N(CCC(C(N)=O)(c1ccccc1)c1ccccn1)C(C)C (stereo not given),-27.6% (inactive),inactive,–
